Source: PubChem BioAssay AID588742 (Southern Research Specialized Biocontainment Screening …, 2011)
The whole screen tested about 1,800 compounds, of which about 410 (23%) were called active. No rule for the calls is given here. Not all results are given here. Entries that show only a call come without a potency. Potency and affinity values are given separately.

Experiment: viability of Vero cells under compound – cytotoxicity control for flavivirus capping enzyme inhibitors (AID 588742)
Settings: cytotoxicity counter-screen; series mostly up to 40 µM
For Cc1ccc(CC(CC(=O)Nc2cccc(C(F)(F)F)c2)C(=O)O)cc1 (stereo not drawn), the outcome was “inactive”. For O=C1CCCC/C1=C/Nc1ccc2c(c1)OCO2, the outcome was “inactive”. For COC(=O)CC1=NN(c2ccccc2)C(=O)/C1=C\c1ccc(OC)cc1, the outcome was “inactive”. With CC(=O)Oc1ccc(/C=C2/C(=O)N(c3ccccc3)N=C2C)cc1 the outcome was “inactive”. In the case of Cc1ccc(C2C(C#N)=C(N)Oc3nc(-c4ccccc4)[nH]c32)o1 (stereo not drawn), the outcome is reported as “inactive”. With O=C1C(Cl)=C(NCCc2ccccc2)C(=O)c2ccccc21 the outcome was “inactive”. With COc1cccc(/C=C2\SC(=S)N(C(C(=O)O)c3ccccc3)C2=O)c1OC (stereo not drawn) the outcome was “inactive”. With COc1cc2c3c(c1)-c1c(sn(-c4cc(OC)ccc4OC)c1=S)C(C)(C)N3C(=O)C2=O the outcome was “inactive”. For C#CCOc1c(Br)cc(/C=C2/C(=O)ON=C2C)cc1OCC, the outcome was “inactive”. For CCc1ccc(N(C(=O)c2csnn2)C(C(=O)NC(C)(C)CC)c2cccnc2)cc1 (stereo not drawn), the outcome was “inactive”. In the case of O=C1OC(c2ccccc2)/C(=C(/O)c2ccc(Cl)cc2)C1=O (stereo not drawn), the outcome is reported as “inactive”. In the case of CC(C)c1noc2ncc(C(=O)c3cc(Cl)cc(Cl)c3O)cc12, the outcome is reported as “inactive”. For CCCCn1c(=O)nc2n(-c3ccccc3)c3ccccc3cc-2c1=O, the outcome was “inactive”. In the case of O=C1c2ccccc2C(=O)c2c(/C=C/N3CCCCC3)ccnc21, the outcome is reported as “inactive”. For O=S(=O)(Nc1c(O)ccc2ccccc12)c1ccccc1, the outcome was “inactive”. With O=c1ccc2c(-c3ccccc3S(=O)(=O)O)c3ccc(O)c(O)c3oc-2c1O the outcome was “inactive”. In the case of Cc1ccc(S(=O)(=O)NN2C(=O)/C(=C/c3ccc(C(=O)O)cc3)SC2=S)cc1, the outcome is reported as “inactive”. For N#CC1=C(N)N(c2ccccc2)C2=C(C(=O)CCC2)C1c1ccsc1 (stereo not drawn), the outcome was “inactive”. In the case of C=CCn1c(SCC(=O)c2ccccc2)nnc1-c1ccc2c(c1)OCO2, the outcome is reported as “inactive”. With N#C/C(=C\c1cccs1)C(=O)c1ccccc1 the outcome was “inactive”. In the case of CC(=O)OCC1=C(C(=O)O)N2C(=O)C(NC(=O)CCn3nc(C(F)(F)F)c(Br)c3C3CC3)C2SC1 (stereo not drawn), the outcome is reported as “inactive”. In the case of COc1ccc(N2CCN(C(=O)CCC(=O)N3Cc4ccccc4Oc4ncccc43)CC2)cc1, the outcome is reported as “inactive”. In the case of CN1C(C(=O)NCc2cccs2)=CC(c2ccc(F)cc2)=NS1(=O)=O, the outcome is reported as “inactive”. For O=C(O)C(c1ccccc1)N1C(=O)/C(=C/c2cccs2)SC1=S (stereo not drawn), the outcome was “inactive”. With Nc1ccc(S(=O)(=O)Nc2nccs2)cc1N=Nc1ccccc1[N+](=O)[O-] the outcome was “inactive”. For CCOC(=O)c1cc(-c2ccco2)nc2c1c(C)nn2CCC#N, the outcome was “inactive”. With COc1cc(C(C2C(=O)CC(C)(C)CC2=O)C2C(=O)CC(C)(C)CC2=O)ccc1O the outcome was “inactive”. In the case of COc1cccc(/C=C2\SC(=S)N(NS(=O)(=O)c3ccccc3)C2=O)c1OC, the outcome is reported as “inactive”. With CN(C)c1ccc(C=Nc2ccc(N(C)C)cc2)cc1 the outcome was “inactive”. In the case of O=C1NC(=S)N/C1=C/C=C/c1ccccc1, the outcome is reported as “inactive”. With CCCC(C(=O)O)N1C(=O)/C(=C2\C(=O)N(C)c3ccccc32)SC1=S (stereo not drawn) the outcome was “inactive”. In the case of CCN1/C(=C2\C(=O)N(C)C(=S)N2C)C=Cc2cc(OC)ccc21, the outcome is reported as “inactive”. With O=C(O)CN1C(=O)/C(=C\c2cccc(OCc3ccc(Cl)cc3Cl)c2)SC1=S the outcome was “inactive”. For O=C(CNC(=O)N1CC(=O)Nc2ccccc21)Nc1cccc(F)c1, the outcome was “inactive”. With O=C(O)c1[nH]c2ccccc2c1C(c1ccccc1)c1c(C(=O)O)[nH]c2ccccc12 the outcome was “inactive”. In the case of O=C(O)c1ccc(NC2=C/C(=N/S(=O)(=O)c3cccs3)c3ccccc3C2=O)cc1, the outcome is reported as “inactive”. For Cc1ccc(/C=C2\S/C(=N/S(=O)(=O)c3cccs3)NC2=O)cc1, the outcome was “inactive”. In the case of Cc1ccc(S(=O)(=O)/N=C2\C=C(NS(=O)(=O)c3ccc(C)cc3)C(=O)c3ccccc32)cc1, the outcome is reported as “inactive”. With O=C(O)c1ccc(Nc2nc3ccccc3nc2NS(=O)(=O)c2ccc(F)cc2)cc1 the outcome was “inactive”. For O=C(O)c1ccc(NS(=O)(=O)c2ccc3c(c2)C(=O)c2cc(S(=O)(=O)Nc4ccc(C(=O)O)cc4)ccc2-3)cc1, the outcome was “inactive”. With CC(C)(C)c1ccc(S(=O)(=O)/N=C2\C=C(NS(=O)(=O)c3ccccc3)C(=O)c3ccccc32)cc1 the outcome was “inactive”. In the case of Cc1ccc(N2C(N)=C(C#N)C(c3cccnc3)C3=C2CCCC3=O)cc1 (stereo not drawn), the outcome is reported as “inactive”. For C=CCOc1cccc(C2C(C(=O)c3cc4ccccc4o3)=C(O)C(=O)N2c2cc(C)on2)c1 (stereo not drawn), the outcome was “inactive”. For CCOc1ccc(NS(=O)(=O)c2ccc(Cl)c(N=Nc3c(O)[nH]c(=S)[nH]c3=O)c2)cc1Br, the outcome was “inactive”. In the case of C/C(=N\Nc1cccc(C(=O)O)c1)c1ccc2c(c1)Nc1ccccc1S2, the outcome is reported as “inactive”. For CC(N=Cc1cccc(O)c1O)c1ccccc1 (stereo not drawn), the outcome was “inactive”. With CSc1ccc(C(c2c(C(=O)O)[nH]c3ccccc23)c2c(C(=O)O)[nH]c3ccccc23)cc1 the outcome was “inactive”. With CN(C(=S)Nc1ccc(SC(F)F)cc1)c1ccc(O)cc1 the outcome was “inactive”. In the case of CC(C)c1nc(SCC(=O)N2CCCC2)c2ccccc2n1, the outcome is reported as “inactive”. In the case of CC(=O)OCC1=C(C(=O)O)N2C(=O)C(NC(=O)c3ccc(COc4c(C)cccc4Cl)o3)C2SC1 (stereo not drawn), the outcome is reported as “inactive”. In the case of Cc1ccc([C@@H]2CC=C(C(=O)O)[C@H](c3ccc(Br)cc3)N2S(=O)(=O)c2ccc(C)cc2)cc1, the outcome is reported as “inactive”. For CC1=C/C(=C(/c2cc(C)c(O)c(Br)c2)c2ccccc2S(=O)(=O)O)C=C(Br)C1=O, the outcome was “inactive”. With COc1cc(/C=C2\SC(=S)N(C(C(=O)O)c3ccccc3)C2=O)cc(OC)c1OC (stereo not drawn) the outcome was “inactive”. In the case of C[N+](C)(CCOc1ccccc1)Cc1ccccc1 (tested in a mixture with another compound), the outcome is reported as “inactive”. With O=C(CSc1nc2scc(-c3ccco3)c2c(=O)n1-c1ccccc1)NCC1CCCO1 (stereo not drawn) the outcome was “inactive”. In the case of CC(C)(C)C1CCc2c(sc(NC(=O)C3CC=CCC3C(=O)O)c2C#N)C1 (stereo not drawn), the outcome is reported as “inactive”. In the case of O=C(NC(NC(=S)Nc1ccccc1C(=O)O)C(Cl)(Cl)Cl)c1ccccc1 (stereo not drawn), the outcome is reported as “inactive”. For C=CCOc1ccc(C(c2c(C(=O)O)[nH]c3ccccc23)c2c(C(=O)O)[nH]c3ccccc23)cc1, the outcome was “inactive”. With COc1cccc(C=Nc2cc(C(C)C)c(O)cc2C)c1O the outcome was “inactive”. For O=C(O)COc1ccccc1/C=N/NC(=O)c1cc(-c2ccc(Cl)cc2)nc2ccccc12, the outcome was “inactive”. For Cc1c(Cl)cccc1NS(=O)(=O)c1ccc2c(c1)C1C=CCC1C(c1ccc(C(=O)O)cc1)N2 (stereo not drawn), the outcome was “inactive”. With CCOc1ccc(N(C)C(=O)CCc2nnc3ccc(N4CCCC4)nn23)cc1 the outcome was “inactive”. For Cn1c(SCC(=O)N2CCCCC2)nc2cccnc21, the outcome was “inactive”. In the case of O=C1NC2=C(C(=O)CCC2)C(c2ccccc2[N+](=O)[O-])N1 (stereo not drawn), the outcome is reported as “inactive”. In the case of Nc1sc2c(c1C(=O)NC1CC1)CCCC2, the outcome is reported as “inactive”. With O=C(CCCN1C(=O)/C(=C/c2ccco2)SC1=S)Nc1cccc(C(=O)O)c1 the outcome was “inactive”. In the case of COc1ccc(N2CCC(CNC(=S)Nc3c(C)cccc3C)C2)cc1 (stereo not drawn), the outcome is reported as “inactive”. With CC(Cc1cccc(C(F)(F)F)c1)NCCOC(=O)c1ccccc1 (stereo not drawn) the outcome was “inactive”. In the case of O=C(Cc1cnn(-c2ccccc2)c1)c1ccc(O)c(O)c1O, the outcome is reported as “inactive”. With Cc1ccc(S(=O)(=O)ON2C(=O)c3ccccc3C2=O)c(C)c1 the outcome was “inactive”. For O=c1c(C(c2ccc(O)cc2)c2c(O)nc3n(c2=O)CCCS3)c(O)nc2n1CCCS2, the outcome was “inactive”. With O=[N+]([O-])c1ccc(Cl)c2c1C1C=CCC1C(c1ccccn1)N2 (stereo not drawn) the outcome was “inactive”. With Cc1c(OCC(=O)NCCCN2CCCC2=O)ccc2c3c(c(=O)oc12)CCCC3 the outcome was “inactive”. With Cc1cc(=O)c2c(o1)C(=O)c1occc1C2=O the outcome was “inactive”. With C/C(=C/CCC(C)[C@H]1CC[C@@]2(C)C3=C(CC[C@]12C)[C@@]1(C)CCC(=O)C(C)(C)[C@@H]1CC3)C(=O)O (stereo partly drawn) the outcome was “inactive”. For CCOc1cc(C2CC(=O)N3CN(C4CCCCC4)CSC3=C2C#N)ccc1O (stereo not drawn), the outcome was “inactive”. With N#CC1=C(N)N(c2ccc(Br)cc2)C2=C(C(=O)CCC2)C1c1cccnc1 (stereo not drawn) the outcome was “inactive”. In the case of Cc1[nH]n(-c2ccccc2)c(=O)c1N=Nc1ccccc1C(=O)O, the outcome is reported as “inactive”. With COc1cc(/C=C2\S/C(=N/S(=O)(=O)c3ccccc3)NC2=O)c([N+](=O)[O-])cc1OC the outcome was “inactive”. In the case of COc1cc(/C=C2/C(=O)NN(c3cccc(C)c3)C2=O)cc([N+](=O)[O-])c1O, the outcome is reported as “inactive”. For COc1cc(/C=C2/C(=O)NN(c3ccc(F)cc3)C2=O)cc([N+](=O)[O-])c1O, the outcome was “inactive”. In the case of O=C(O)CN1C(=O)/C(=C2\SC(=S)N(C(Cc3ccccc3)C(=O)O)C2=O)c2ccccc21 (stereo not drawn), the outcome is reported as “inactive”. In the case of O=C(O)c1cnn2c(C(F)(F)F)cc(-c3ccccc3)nc12, the outcome is reported as “inactive”. In the case of O=C1Nc2ccc(Cl)cc2C12Nc1ccccc1-c1nnc(SCc3ccccc3F)nc1O2 (stereo not drawn), the outcome is reported as “inactive”. For Cc1cc(O)c(C(C)C)cc1N=Cc1ccccc1[N+](=O)[O-], the outcome was “inactive”. For Cc1csc(N/N=C/c2ccc(O)c([N+](=O)[O-])c2)n1, the outcome was “inactive”. With Cc1ccc(S(=O)(=O)Nc2nc(-c3ccc(F)cc3)cs2)cc1 the outcome was “inactive”. With CC(=O)c1cc(O)c2ccccc2c1O the outcome was “inactive”. With Cc1nc(COC(=O)c2cc(O)c3ccccc3c2O)cs1 the outcome was “inactive”. For NC(=O)COc1ccc(/C=C2\C(=O)ON=C2c2ccccc2)cc1, the outcome was “inactive”. For CC(=O)N1CCn2c3c(c(=O)c4cc(C)ccc42)CCC31 (stereo not drawn), the outcome was “inactive”. In the case of O=C(O)c1ccc(Cl)c(S(=O)(=O)Nc2ccc(S(=O)(=O)Nc3cccc(Cl)c3)cc2)c1, the outcome is reported as “inactive”. With Cc1ccc(SCc2[nH]nc3c2C(c2ccc(C)o2)C(C#N)=C(N)O3)cc1 (stereo not drawn) the outcome was “inactive”. In the case of Cc1ccc(C2C(C#N)=C(N)OC3=C2C(=O)CC(C)(C)C3)s1 (stereo not drawn), the outcome is reported as “inactive”. With CCS(=O)(=O)c1nc(S(=O)(=O)c2ccc(C)cc2)c(N2CCCC2)s1 the outcome was “inactive”. For O=C(O)CC/C(=C\c1ccc(N2CCCC2)c([N+](=O)[O-])c1)c1nc2ccccc2s1, the outcome was “inactive”. For C=CCNc1cc(N2CCCC2)ccc1[N+](=O)[O-], the outcome was “inactive”. For COc1ccc(/C=C2/SC(=S)N(CC(=O)O)C2=O)cc1OCc1ccc(Cl)cc1, the outcome was “inactive”.
